Measured potencies and affinities stand elsewhere. Records with an inconclusive call do not appear. The source made the active and inactive calls. Unless noted, how the calls were made is not given here.
Legend:
[1] = PAX8 transcriptional activity inhibition in RMG-I – RMG-I cells, luciferase, cherry-pick, dose response (AID 687027;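 active means every replicate test run called active, with the signal dropping as expected and potency within twice the top valid dose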)
[2] = RMG-1 ovarian cancer cell viability loss – cherry-pick, dose response (AID 687029;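 active means signal drop whose fitted half-maximal concentration is at most twice the top valid dose, in every test run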;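 further: cells exposed to compound for 96 hours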)
[3] = CMV-driven luciferase expression suppression in HEK293 – cell-based, luminescence, dry powder, counter-screen for Pax8 inhibitor project, dose response (AID 743020;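 active means signal-lowering compounds whose fitted half-maximal concentration is at or below twice the top tested dose in every run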;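 further: HEK293 cells stably expressing the CMV luciferase reporter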)
[4] = general cell-killing toxicity readout – plate reader, dry powder samples, cytotoxicity control for PAX8 inhibitor project, dose response (AID 743021)
[5] = IOSE-T80 viability loss, PAX8-independent line – cell-based, cherry-pick, selectivity assay for PAX8 inhibitor project, dose response (AID 687032;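 active means fitted half-maximal concentration for viability loss no higher than twice the top valid dose, in every repeat run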;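 further: cells exposed to compound for 96 h before reading; 0% = neutral control wells and -100% = 2 µM mitoxantrone kill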)
[6] = toxicity toward immortalized ovarian surface epithelium – cell-based, plate reader, dry powder samples, cytotoxicity control for PAX8 inhibitor project, dose response (AID 743045);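 further: 0% = neutral control median and -100% = positive control median; more negative values mean more cell killing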
[7] = A2780 cell killing – plate reader, dry powder samples, cytotoxicity control, dose response (AID 743046);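 further: 0% = neutral control wells and -100% = cytotoxic reference compound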
[8] = IGROV1 cell killing – plate reader, dry powder samples, PAX8 inhibitor project, dose response (AID 743043);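 further: more negative means fewer viable cells or more cytotoxicity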
[9] = OVCAR-3 cell viability loss – plate reader, dry powder samples, PAX8 inhibitor project, dose response (AID 743044); conditions: max activity: at 35 µM, hits give low values unless noted
[10] = OVCAR8 cell viability loss – plate reader, dry powder samples, PAX8 project, dose response (AID 743197)

COc1ccc(NC(=O)c2nn(C34CC5CC(CC(C5)C3)C4)cc2[N+](=O)[O-])cc1
inactive: outcome [1] | outcome [2] | outcome [3] | outcome [4]

Fc1ccc(CSc2ccc(-c3ccco3)nn2)cc1
inactive: outcome [1] | outcome [2] | outcome [5] | outcome [4]

Cc1nn(CCO)c2nc(-c3cccs3)cc(C(F)(F)F)c12
inactive: outcome [1] | outcome [2] | outcome [5] | outcome [4]

COc1ccc(NC(=O)C[C@H]2C(=O)N(c3ccc(OC)cc3)C[C@@H]2C)cc1
inactive: outcome [1] | outcome [2] | outcome [3] | outcome [4]

O=C1c2cccc3c(O)ccc(c23)C(=O)N1c1ccc(Cl)cc1
inactive: outcome [1] | outcome [2] | outcome [5] | outcome [4]

CCCCC(=O)N1CCN(c2ccc(OC)cc2[N+](=O)[O-])CC1
inactive: outcome [1] | outcome [2] | outcome [5] | outcome [4]

O=C(/C=C/c1ccco1)Nc1nc(-c2ccccc2)cs1
inactive: activity change, negative = inhibition [1] 99.9% [at 8 µM] | outcome [2] | outcome [5] | outcome [4]

Nc1ccc2c(c1)CC(=O)c1ccccc1S2
inactive: outcome [1] | outcome [2] | outcome [3] | outcome [4]

O=C(Cc1nnc(NC(=O)c2ccccc2)s1)N/N=C/c1ccco1
inactive: outcome [1] | outcome [2] | outcome [3] | outcome [4]

O=C(NCC1CCCO1)C(=O)NCC(c1ccco1)N1CCN(c2ccccc2)CC1 (stereo not given)
inactive: outcome [1] | outcome [2] | outcome [3] | outcome [4]

CCN(C(=O)COC(=O)c1ccc(S(=O)(=O)N2CCCc3ccccc32)cc1)C1CCS(=O)(=O)C1 (stereo not given)
inactive: outcome [1] | outcome [2] | outcome [5] | outcome [4]

COc1ccccc1NC1=Nc2cccc3cccc1c23
inactive: outcome [1] | outcome [2] | outcome [5] | outcome [4]

O=C(NNC(=O)c1cccc2ccccc12)c1cccc(F)c1
inactive: outcome [1] | outcome [2] | outcome [3] | outcome [4]

COc1ccc2oc(C)c(C(=O)c3ccc([N+](=O)[O-])cc3)c2c1
inactive: outcome [1] | outcome [2] | outcome [5] | outcome [4]

O=C(Cn1cc(C(F)(F)F)ccc1=O)Nc1ccc2c(c1)OCO2
inactive: outcome [1] | outcome [2] | outcome [3] | outcome [4]

O=[N+]([O-])c1ccc2nc(SCc3cn4ccccc4n3)[nH]c2c1
inactive: outcome [1] | outcome [2] | outcome [5] | outcome [4]

Cc1ccc(/C=N/NC(=O)c2ccccn2)o1
inactive: activity change, negative = inhibition [1] 80.8% [at 8 µM] | outcome [2] | outcome [5] | outcome [4]

O=C(/C=C/c1c(Cl)nc2ccccn12)Nc1ccc(F)cc1
inactive: outcome [1] | outcome [2] | outcome [5] | outcome [4]

O=C(O)C1C=CC(C(=O)O)c2ccccc21 (stereo not given)
inactive: outcome [1] | outcome [2] | outcome [3] | outcome [4]

CC1CCN(CCOc2ccc(OCc3ccccc3)cc2)CC1
inactive: outcome [1] | outcome [2] | outcome [5] | outcome [4]

O=[N+]([O-])c1cccc(-c2nnc(-c3ccc4c(c3)OCO4)o2)c1
inactive: outcome [1] | outcome [2] | outcome [3] | outcome [4]

O=C(CSc1nc2ccccc2s1)NCCOc1ccccc1
inactive: outcome [1] | outcome [2] | outcome [5] | outcome [4]

Cc1cc(=O)oc2ccc(OC(=O)CN3C(=O)c4cccc([N+](=O)[O-])c4C3=O)cc12
inactive: outcome [1] | outcome [2] | outcome [5] | outcome [4]

O=C(/C=C/c1ccc(Cl)cc1Cl)N1CCN(c2ccccc2[N+](=O)[O-])CC1
inactive: outcome [1] | outcome [2] | outcome [3] | outcome [4]

O=C(O)CC(NC(=O)C1c2ccccc2Oc2ccccc21)c1ccc(OC2CCCC2)cc1 (stereo not given)
inactive: outcome [1] | outcome [2] | outcome [3] | outcome [4]

CCCCCC(=O)N/N=C(\C)c1ccc(N2CCCCC2)cc1
inactive: outcome [1] | outcome [2] | outcome [4]

Nn1cnnc1N/N=C\c1ccc(-c2ccccc2[N+](=O)[O-])o1
inactive: outcome [1] | outcome [2] | outcome [3] | outcome [4]

Cc1cc([N+](=O)[O-])nn1CCCC(=O)Nc1sc2c(c1C(N)=O)CCC(C)C2 (stereo not given)
inactive: outcome [1] | outcome [2] | outcome [4]

CC(=O)N/C(=C\c1ccccc1)C(=O)OCC(=O)NC1CCCC1
inactive: outcome [1] | outcome [2] | outcome [3] | outcome [4]

Oc1ccc(F)c2cccnc12
inactive: outcome [1] | outcome [5] | outcome [3] | outcome [4]

Cc1cc(C)c2c(c1)/C(=N/NC(=O)c1cc(C)oc1C)CCC2
inactive: outcome [1] | outcome [2] | outcome [4]

Cc1ccc(-c2ccc([C@@H]3[C@H](CO)N4CCCCN(C(=O)Nc5cccc(F)c5)C[C@@H]34)cc2)cc1
inactive: outcome [1] | outcome [2] | outcome [3] | outcome [4] | outcome [6] | outcome [7]

CO[C@@H]1CN(C)C(=O)c2cc(NC(=O)c3nc4ccccc4s3)ccc2OC[C@H](C)NC[C@H]1C
inactive: outcome [1] | outcome [2] | outcome [3] | outcome [4] | outcome [8] | max activity [9] -38.8% [at 30 µM, hits give low values] | outcome [6] | outcome [10]

Reference: PubChem BioAssay
